IL-1B inflam inh = qHTS for Inhibitors of Inflammasome Signaling: IL-1-beta AlphaLISA Primary Screen | THP-1 LPS/ATP IL-1B secretion, AlphaLISA, 16 h; stronger effect = lower value | activity change, % at 57.5 µM | 360,000 tested, 4.7% active; in the data active = activity change below about -50%; inconclusive = mostly about -30% to -49%
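THP-1 cells pretreated 1 hr with compounds (up to 57.5 uM final), then stimulated with LPS (250 ng/mL final) plus ATP (1.25 mM final); secreted IL-1B measured by AlphaLISA after 16 hr, decreased signal indicating inhibition.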
DT40 TDP1 no CPT = qHTS for Inhibitors of human tyrosyl-DNA phosphodiesterase 1 (TDP1): qHTS in cells in absence of CPT | DT40 Tdp1-/- hTDP1 cells, no CPT, ATP luminescence, 48 h | Potency, µM (top dose mostly 46.2 µM), for inactives: at the highest dose activity change, negative = growth inhibition, most hits filed as inhibitors | 420,000 tested, 15% active | AID 686978, 2013; note: potency is the fitted concentration of half-maximal effect; nearly all actives have a fitted effect of over 55% in size
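Camptothecin absent (DMSO only). Human TDP1-complemented DT40 knockout cells, 400 cells/well, 37 °C for minimum 48 hr; ATP measured via CellTiter-Glo, 30 min dark incubation, luminescence.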
HT1080 IDH1KD tx = qHTS for induction of synthetic lethality in tumor cells producing 2HG: qHTS for the HT-1080-IDH1KD cell line; HT-1080 IDH1 knockdown viability, ATP luminescence, 48 h; Potency, µM (doses to about 46.1 µM), without a hit: top-dose activity, negative = toxicity, actives largely listed as cytotoxic; 360,000 tested, 2% active; AID 686971, 2013;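 note: potency is the fitted concentration of half-maximal effect; 0% = DMSO wells and -100% = cell-free medium wells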
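HT-1080-IDH1KD cells (IDH1 knocked down), 750/well in RPMI with 5% FBS, treated with compound 48 h at 37 degrees C. Viability by CellTiter-Glo luminescence, normalised to DMSO and no-cell wells; concentration-response curves classed.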
DT40 TDP1 CPT = qHTS for Inhibitors of human tyrosyl-DNA phosphodiesterase 1 (TDP1): qHTS in cells in presence of CPT | chicken DT40 Tdp1-/-;hTDP1 cells + 20 nM CPT, ATP luminescence, 48 h | Potency, µM (highest dose often 46.2 µM), for the others: top-dose activity change, negative = growth inhibition, usual class: inhibitors | 420,000 tested, 12% active; note: potency is the fitted concentration of half-maximal effect; nearly all actives have a fitted effect of over 55% in size
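Chicken DT40 Tdp1-/- cells stably complemented with human TDP1 were seeded at 400 cells/well in medium containing 20 nM camptothecin, exposed to pin-transferred compounds, and grown at 37 °C for at least 48 hr. Viability was read as ATP luminescence.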
12-LOX inh = Primary qHTS assay for inhibitors of human arachidonate 12S-lipoxygenase (ALOX12): Round 2 | purified 12hLO, xylenol orange hydroperoxide absorbance | 580,000 tested, 1.1% active | AID 1671190, 2021 | Potency, µM (highest dose often 108 µM), inactives show at the top dose activity change, negative = inhibition, most hits filed as inhibitors; note: potency is the fitted concentration of half-maximal effect
Target sequence (P18054 whole entry, looked up): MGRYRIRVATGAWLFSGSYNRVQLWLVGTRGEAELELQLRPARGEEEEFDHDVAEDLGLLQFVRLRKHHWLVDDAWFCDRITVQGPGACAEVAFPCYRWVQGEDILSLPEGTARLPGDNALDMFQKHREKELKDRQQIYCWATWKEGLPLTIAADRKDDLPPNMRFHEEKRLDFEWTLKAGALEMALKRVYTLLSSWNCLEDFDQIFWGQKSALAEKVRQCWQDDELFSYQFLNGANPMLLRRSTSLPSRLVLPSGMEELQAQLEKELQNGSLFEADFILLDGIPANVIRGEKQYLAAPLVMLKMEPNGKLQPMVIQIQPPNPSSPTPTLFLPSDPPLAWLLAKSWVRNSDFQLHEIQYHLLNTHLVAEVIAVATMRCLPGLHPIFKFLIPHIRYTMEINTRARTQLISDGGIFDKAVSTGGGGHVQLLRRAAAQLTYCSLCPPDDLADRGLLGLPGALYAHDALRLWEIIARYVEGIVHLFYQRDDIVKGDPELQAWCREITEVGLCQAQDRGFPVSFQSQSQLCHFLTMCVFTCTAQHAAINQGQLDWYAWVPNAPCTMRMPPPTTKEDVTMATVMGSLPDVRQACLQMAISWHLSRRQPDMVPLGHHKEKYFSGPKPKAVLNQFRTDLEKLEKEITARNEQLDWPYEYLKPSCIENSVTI
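Hydroperoxide product was detected by ferrous iron/xylenol orange as the 573 to 405 nm absorbance ratio. Arachidonic acid at 40 uM (final) was turned over for 30 min at room temperature by 150 nM human 12hLO, pH 7.0 Hepes buffer, after 15 min compound preincubation.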
HT1080NT lethal = qHTS for induction of synthetic lethality in tumor cells producing 2HG: qHTS for the HT-1080-NT fibrosarcoma cell line. 360,000 tested, 1.6% active. HT-1080-NT fibrosarcoma viability, CellTiter-Glo ATP luminescence, 48 h. Potency, µM (titrated, usually from 46.1 µM), for the others: at the top dose activity, negative = less viability, actives largely listed as cytotoxic;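 note: NT is the 2HG producing partner of a matched IDH1 knockdown line; potency is the fitted concentration of half-maximal effect; 0% = DMSO-treated cells and -100% = media-only wells without cells; nearly all actives have a fitted effect of over 55% in size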
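A 48-hour cytotoxicity screen used HT-1080-NT cells plated 2 hours before compound delivery. ATP-based CellTiter-Glo luminescence measured viability, normalized to DMSO and no-cell controls.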
* = called active by the depositor; i = inactive; u = inconclusive; x = no result given; [ ] = dose if it differs, or a comment. The entries come from a sample that favours hits as a whole. Unless noted, calls come from the whole dose curve; as a rule, active = well fitted curve in the direction sought with a large enough effect; inconclusive = small, poorly fitted or top-dose-only effect, or another doubt; inactive = no such curve, though single readings can be large; an effect the other way counts as inactive or inconclusive. Unless noted, % is set by controls: 0 for no effect and ±100 for the full control effect.

SMILES	IL-1B inflam inh	DT40 TDP1 no CPT	HT1080 IDH1KD tx	DT40 TDP1 CPT	12-LOX inh	HT1080NT lethal
CC(NC(=O)c1ccc2c(c1)CCCC2)c1ccc(F)cc1F (configuration not stated)	x	x	x	x	39.8µM*	x
CC(C)NC(=O)c1cc(C(C)(C)C)nc2c1cnn2C	x	x	x	x	1.7%[12.5 µM]	x
Cc1cc(-c2nn(-c3ccccc3F)cc2CN2CCC(N(C)C)C2)c(C)s1 (configuration not stated)	x	x	x	x	85.2%	x
Cc1ccc(S(=O)(=O)N2CCOCC2)cc1C(=O)Nc1ccc(-c2cn3ccsc3n2)cc1	14.2	11.2µM*	-0.2%	11.2µM*	-22.9%	-13.2%
CCOc1ccc(OCCCC(=O)Nc2cc(S(=O)(=O)N3CCOCC3)ccc2N2CCOCC2)cc1	0.0	-22.5%	-0.2%	u	u	-5.1%[9.24 µM]
COc1ccccc1CCC(=O)Nc1cc(S(=O)(=O)N2CCOCC2)ccc1N1CCCC1	-24.3	29.1µM*	7.0%	u	2.2%	7.7%
Cc1cc(OCC(=O)Nc2ccccn2)c2c(C)cc(=O)oc2c1	-54.4*	u	5.1%	-24.7%	2.5%	18.2%
CN1C(=O)CCC2(CNC(=O)Nc3ccc4c(c3)OCCO4)CCCC=C12 (configuration not stated)	x	x	x	x	0.4%	x
Cc1onc(-c2ccccc2)c1C(=O)N1CCCC1	-2.3	0.4%	2.7%	1.6%	482.2%	21.7%
COC(=O)Cn1ccnc1[N+](=O)[O-]	-5.1	-5.5%	-2.9%	-5.5%	-4.6%	0.7%
N#Cc1ccc(COC(=O)COc2ccc(C3SCCCS3)cc2)cc1	x	x	x	x	-2.5%	x
COC(=O)[C@H](C(C)C)N(CCc1cn(CC2CCCCC2)nn1)S(=O)(=O)c1ccc(F)cc1Br	x	x	x	x	9.5%	x
COC(=O)c1c(-c2cccs2)csc1NC(=O)COc1ccccc1	x	20.6µM*	x	16.4µM*	u	x
CCC(CO)[n+]1c(C)cc(/C=C2\Sc3ccccc3N2Cc2ccccc2)cc1C (configuration not stated)	-103.9*	2.31µM*	3.26µM*	2.31µM*	50.1µM*	3.26µM*
CCOc1ccc(Cl)cc1-c1cc(C(=O)Nc2ccc(Br)cc2)[nH]n1	-24.4	18.4µM*	u	23.1µM*	-22.4%	-29.0%
O=c1[nH]c(/C=C2\C=Nc3ccccc32)c(O)n1Cc1ccccc1F	-96.9*	u	u	u	u	-21.6%
Cc1ccc(-c2cnc(CCC(=O)NC(C)c3ccc(S(C)(=O)=O)cc3)o2)cc1C (configuration not stated)	x	x	x	x	-1.2%	x
CCN1CCN(C(=O)c2ccc3c(c2)c(C)c(C)n3Cc2ccccc2)CC1	-14.8	-42.9%	-21.6%	u	-23.2%	-2.4%
O=C1S/C(=C\c2ccc(N3CCOCC3)o2)C(=O)N1Cc1c(F)cccc1Cl	20.3	u	3.55µM*	7.31µM*	31.6µM*	u
Cc1ccc(-n2cc(CNCCCn3cccn3)c(-c3cccc(C)c3)n2)cc1	-99.2*	16.4µM*	u	13µM*	-21.9%	u
CCN1C(=O)C(O)(CC(=O)c2ccccn2)c2ccccc21 (configuration not stated)	28.7	5.17µM*	1.9%	5.8µM*	0.0%	2.6%
COc1ccc(C(=O)N2N=C(c3ccsc3)CC2c2ccc3nccnc3c2)cc1 (configuration not stated)	x	x	x	x	-6.8%	x
COc1ccc(NS(=O)(=O)c2ccc(-c3coc(C)n3)cc2)c(OC)c1	16.1	-28.9%	u	23.1µM*	0.0%	u
Cc1occc(=O)c1OCc1noc(C(=O)NCc2cccnc2)n1	x	x	x	x	13.2%	x
O=C(N/N=C/c1ccc2c(c1)OCO2)c1ccc(COCC(F)(F)C(F)F)cc1	5.2	1.2%	1.3µM*	-12.9%	x	1.03µM*
SMILES	IL-1B inflam inh	DT40 TDP1 no CPT	HT1080 IDH1KD tx	DT40 TDP1 CPT	12-LOX inh	HT1080NT lethal
CC(C)(C)NC(=O)CC1(C(=O)NCc2ccccc2)CCCC1	x	x	x	x	-2.7%	x
O=C1N/C(=C\c2ccc(O)cc2)C(=O)c2ccccc21	-3.8	7.08µM*	17.8µM*	3.16µM*	x	u
COc1ccc(Cn2c(SCc3ccc(C(=O)NCc4ccccc4F)cc3)nc3cccnc32)cc1	x	u	x	u	-2.5%	x
Cc1cccc(N2C(=O)/C(=C\c3ccc(OC(F)F)cc3)c3ccccc3C2=O)c1	-17.2	u	-3.1%	u	-20.6%	-0.6%
Cc1nn(-c2ccc(Cl)c(Cl)c2)c(=O)c2ccccc12	-11.5	-23.9%	-3.5%	-27.6%	154.2%	-6.9%
O=S(=O)(c1ccc(-c2csc(=Nc3ccc(F)cc3)n2CCCCCCO)cc1)N1CCCC1	x	2.59µM*	x	2.91µM*	u	x
CC1=NS(=O)(=O)N(Cc2ccccc2)C=C1C(=O)OCc1noc(C2CCCCC2)n1	x	x	x	x	1.7%	x
O=S(=O)(NCCc1ccccc1)c1ccc(N2CCCCS2(=O)=O)cc1	x	23.1µM*	x	18.4µM*	-39.1%	x
O=C(NC(CN1CCCC1)c1ccccc1)c1cc2ccccc2oc1=O (configuration not stated)	x	x	x	x	-0.4%	x
CCCCCN(C(=O)CCC(=O)OCC(=O)c1cccc(OC)c1)c1c(N)n(CCCC)c(=O)[nH]c1=O	26.6	16.2%	13.9%	9.6%	u	-0.6%
CC(C)c1ccc(C=O)cc1	x	x	x	x	-27.4%[176 µM]	x
COCCN1CCC(CN(Cc2ccc(Cl)s2)CC2CCCO2)CC1 (configuration not stated)	x	x	x	x	24.1%	x
Cc1cc(N/N=C/c2ccc(O)cc2O)nc(N2CCOCC2)n1	-5.9	-28.5%	4.5%	-3.0%	19.3%	10.9%
O=C(Nc1ncc(Br)s1)C(Cc1ccccc1)n1cccc1 (configuration not stated)	23.5	u	-26.5%	u	10.4%[57.4 µM]	25.9µM*
CC(=O)c1ccc(N2CCN(C(=O)c3ccc(Cn4c(=S)[nH]c5ccc(N6CCOCC6)cc5c4=O)cc3)CC2)cc1	28.8	2.59µM*	-17.5%	3.26µM*	-0.7%	-20.2%
COc1ccccc1CN1CCC2(CC1)CCN(C(=O)c1cccc(F)c1)CC2	x	1.1%	x	-3.2%	1.0%[57.4 µM]	x
Cn1c(N)c(C(=O)CCc2ccccc2)c(=O)n(C)c1=O	x	x	x	x	3.0%	x
COc1ccc(N2CCN(S(=O)(=O)c3ccc4c(c3)CC(C)N4C(C)=O)CC2)cc1 (configuration not stated)	x	u	x	6.51µM*	-16.4%	x
CCC1(C)Nc2ccccc2C(=O)N1O (configuration not stated)	4.9	-12.5%	-29.2%	-21.9%	0.631µM*	u
COc1ccc(CC(N)c2csc(NC(=O)Nc3ccc(OC)cc3)n2)cc1 (configuration not stated)	-50.4*	16.4µM*	u	20.6µM*	-26.1%	23.1µM*

Source: PubChem
